Reference: ChEMBL document CHEMBL3988442, “University of Dundee, Small-Polar-MMV Screening Library” (2021)
Screen size: about 53,000 compounds; about 900 (1.7%) showed an effect of 50% or more. This is one part of a sample in which strong results are shown more often than they occur.

test system: Mycobacterium tuberculosis; assay: Cornell - Phenotypic assay to identify agents that inhibit growth of Mycobacterium tuberculosis; assay type: functional; set-up: scale not given: direction of the effect not stated beside the values; settings: 10 mM as filed; unlikely as a test dose

| Compound | Percent Effect [%] |
| --- | --- |
| Cc1nn(C)c(C)c1-c1ccc(=O)n(C(C)C(=O)NC2CC2)n1 (stereo not given) | 11.69 |
| CNc1cc(C)nc(-c2cc(NC3CCNCC3)nc3[nH]ccc23)n1 | 12.28 |
| CCOCCC1(CNC(=O)c2ccsc2)CCC1 | 23.41 |
| CC(C)=CCCC(C)(O)c1cc(C(N)=O)no1 (stereo not given) | 37.88 |
| Cc1nc(NC2CCN(S(=O)(=O)c3ccccc3)CC2)[nH]c(=O)c1C | -2.855 |
| CN(C)CCNc1cc(-c2ccccc2C(N)=O)c2cc[nH]c2n1 | -19.65 |
| CC(=O)Nc1nc(C(=O)N2CCCC(c3cc(C)[nH]n3)C2)cs1 (stereo not given) | -1.903 |
| O=C(NCCNC(=O)c1scnc1Cl)c1cccs1 | -53.65 |
| Cc1nc(C)n(CC2CCCN(CCOc3ccccc3F)C2)n1 (stereo not given) | -21.82 |
| Cc1ccc(CN(CC(=O)NC2CCOCC2)c2ccc(F)cc2)o1 | 92.31 |
| NC(=O)C1CCCN(Cc2ccc(C(=O)Nc3cnns3)cc2)C1 (stereo not given) | 2.81 |
| CC(C)c1ccc(NC(=O)Cn2cc(I)cn2)cc1 | 64.63 |
| Cc1nc2sccn2c1CN(CCCN(C)C)Cc1ccccn1.O=C(O)CC(O)(CC(=O)O)C(=O)O | 51.28 |
| O=C(c1ccncc1)N1CCCC1c1nc(O)cc(-c2ccccn2)n1 (stereo not given) | -36.16 |
| O=C(O)C(F)(F)F.O=C(O)C(F)(F)F.O=C1[C@H]2CN(Cc3ccc(F)cc3)C[C@H]2CN1CCN1CCCC1 | -24.72 |
| Cc1nc2sccn2c1CN(CCCN(C)C)Cc1ccco1.O=C(O)CC(O)(CC(=O)O)C(=O)O | 33.13 |
| Fc1ccccc1CC1CCN(Cc2ccccn2)CC1 | 29.36 |
| COc1c(CNCC(O)c2ccccc2F)c(C(C)C)nn1C (stereo not given) | -39.06 |
| O=c1c(S(=O)(=O)N2CCCCC2)cccn1Cc1ccccc1Cl | 9.959 |
| Cc1cc2c(cc1Cl)C=CC1(CCN(CC(=O)N3CCOCC3)CC1)O2 | -15.66 |
| Cc1nnc(N2CC[C@H]3C[C@@H](C(=O)NC4CCCC4)O[C@H]3C2)s1.O=C(O)C(F)(F)F | -17.08 |
| CCC/N=c1/c(NC(=O)NCCCOC)c(O)oc2ccccc12 | -33.59 |

| Compound | Percent Effect [%] |
| --- | --- |
| Cc1ccc(C(=O)N2C[C@H]3CCC[C@@]3(COc3ccccn3)C2)nc1.O=C(O)C(F)(F)F.O=C(O)C(F)(F)F | 19.03 |
| CCCn1cc(-c2cc(-c3c[nH]cn3)c(C#N)c(N)n2)c(C)n1 | 4.241 |
| CC(=O)c1ccc(C(=O)NCc2cccnc2N2CCCC(O)C2)s1 (stereo not given) | 26.17 |
| CC(Cn1cccn1)NCc1nc(-c2cccs2)no1 (stereo not given) | 28.55 |
| CC(C)c1cc(CN2CCC(CC(=O)O)CC2)no1 | -2.549 |
| CCC(CN1CCOCC1)n1cncc1-c1ccc2c(c1)CCN2CC.Cl (stereo not given) | 11.86 |
| Cc1nc2c(c(NCc3ccc(-c4ccccn4)s3)n1)CCNCC2 | 10.6 |
| O=C(CSCCN1CCOCC1)N1CCCCCC1 | -6.957 |
| Cc1noc(C(C)N2CCc3[nH]c4ccc(Cl)cc4c3C2)n1 (stereo not given) | 63.72 |
| CCSCC(C)NCc1nc(-c2cccnc2)no1 (stereo not given) | -14.24 |
| COCCNC(=O)CCc1c(C)nn(-c2nc(C)c(C)c(=O)[nH]2)c1C | 25.57 |
| C[S+]([O-])c1nncn1CC(=O)c1ccc2c(c1)CCO2 (stereo not given) | 2.009 |
| CN1CCN(Cn2nc(-c3cccs3)ccc2=O)CC1 | 17.93 |
| COc1ccc(C(=O)N2CCOC(Cc3cccc(C(F)(F)F)c3)C2)o1 (stereo not given) | 107.3 |
| CC(Nc1ccc2c(c1)CCC2)c1nc(C2CC2)no1 (stereo not given) | 27.18 |
| COc1cccc(CC2CCCN2Cc2nccn2C)c1 (stereo not given) | 13.47 |
| COc1ccc(NC(=O)CNc2ccc(Br)cc2F)cc1 | 107.2 |
| COCC(C)NC(=O)CCSc1ccc(F)cc1 (stereo not given) | -22.42 |
| Fc1cccc(CN2CCC(c3noc(-c4ccncc4)n3)CC2)c1F | 8.868 |
| CN1CCN(c2nc(O)cc(Cc3ccccc3F)n2)CC1 | 10.81 |
| CSc1cccc(CN(C)C(=O)c2cccc(C3CCCNC3)c2)c1 (stereo not given) | 36.25 |
| Cc1noc(C)c1NC(=O)CCn1cc(Br)ccc1=O | 22.38 |

| Compound | Percent Effect [%] |
| --- | --- |
| CN1C(=O)[C@H](OC(N)=O)[C@@H](C(=O)Nc2ccccc2)C12CCNCC2 | -56.88 |
| COc1ccccc1CN(C)C(=O)CN1CC(n2nc(C)cc2C)C1 | 65.44 |
| Cc1ccc(Oc2c(F)cccc2OC[C@@H](N)CC(C)C)cc1 | 106.4 |
| Cn1c(CN2CCN(CC3CCCO3)CC2)nc2ccccc21 (stereo not given) | 22.41 |
| CN(Cc1ccncn1)c1nccc(CCC(F)(F)F)n1 | -20.7 |
| CN1CCN(C(=O)c2nnc3ccc(Cl)cc3n2)CC1 | 64.7 |
| Fc1cccc(N2CCCC3(CN(Cc4ccco4)CCO3)C2)c1.O=C(O)C(F)(F)F.O=C(O)C(F)(F)F (stereo not given) | 14.41 |
| CCN(Cc1ccc2c(c1)OCCO2)S(=O)(=O)N(C)C(C)C | 54.92 |
| Cc1cc(-c2cnc(NC3CC3)nc2-c2ccoc2)on1 | -15.23 |
| Cc1cc(C)c(C(=O)N2CCCC(C(=O)CCc3ccccc3)C2)cn1 (stereo not given) | 16 |
| COc1ccc(Oc2ccc(C(F)(F)F)cn2)cc1CN1CCCC1 | 50.99 |
| CC1CCN(S(=O)(=O)NC(C)Cc2ccco2)CC1 (stereo not given) | 45 |
| COc1cccc(CC(C)NC(=O)NCCNC(C)=O)c1 (stereo not given) | 11.1 |
| O=C(c1cc(C2CC2)[nH]n1)N1CCN(Cc2ccc3c(c2)OCO3)CC1 | 83.19 |
| CCc1nccn1C1CCCN(C(=O)c2c(C)nsc2NC)C1 (stereo not given) | -1.736 |
| CS(=O)(=O)N1CCCC12CCCN(S(=O)(=O)c1ccc(F)cc1)C2 (stereo not given) | -19.89 |
| CCc1ccc(CN2CCN(c3ccc(Cl)nn3)CC2)nc1 | 44.3 |
| Cc1ccc(C#N)c(N2CC(C)(C)[C@@](C)(O)C2)n1 | 10.2 |
| COCc1nc(C(=O)N2CCCC(n3cccn3)C2)cs1 (stereo not given) | 67.19 |
| CC(=O)NCCNC(=O)Nc1ccc(Br)cc1C(C)C | -45.7 |
| CC(C)CC(C)NC1CCN(c2cccc(-c3cscn3)c2)CC1 (stereo not given) | 2.317 |
